From PubChem BioAssay AID720518 (National Center for Advancing Translational Sciences (NCATS), 2013)
Results filed as inconclusive are left out. A number with no mark means an inactive call. The source made the active and inactive calls. Calls come from the whole dose curve.

assay: qHTS for Inhibitors of Cell Surface uPA Generation: Wild-type Protective Antigen (WT-PrAg) Counterscreen for Cherry-picked Compounds; settings: cells, WT protective antigen toxicity counterscreen; series mostly up to 115 µM; activity (protection): at the top concentration; for activity (protection): 0% is about no effect
Potency is the fitted concentration of half-maximal effect.

SMILES | activity (protection) | Potency
COC(=O)[C@]1(Cc2ccccc2)N[C@H](CN(C)C(=O)c2ccccc2)[C@@H]2C(=O)N(Cc3ccccc3)C(=O)[C@@H]21 | 1.64% | 
COc1cccc(NC(=O)N2C3CCCC2CC(NC(C)=O)C3)c1 (stereo not given) | 0.204% | 
Cc1cccc(NC(=O)C2CCCN(S(=O)(=O)c3cccc4cccnc34)C2)c1 (stereo not given) | -1.51% | 
Cc1nc(C(=O)N2CCC(n3nccc3NC(=O)Nc3ccccc3Cl)CC2)cs1 | -1.86% | 
COCCCN1CC23C=CC(O2)C(C(=O)O)C3C1=O (stereo not given) | -0.168% | 
COc1ccc(NC(=O)c2cccnc2N2CCOCC2)cc1 | 0.0263% | 
CN1CCN(c2ccc(S(=O)(=O)N3CCOCC3)cc2NC(=O)CSCc2ccccc2)CC1 | 0.65% | 
CC(C)NC(=O)CN1CCC(c2nc3ccccc3[nH]2)CC1 | -0.544% | 
COc1ccc(C2NC(=O)CCC2[N+](=O)[O-])c(OC)c1OC (stereo not given) | -1.26% | 
CCOC(=O)C1CCN(C(=O)COC(=O)c2c(C)c(CC)nc3ccccc23)CC1 | -1.84% | 
Cc1cc(N)n(Cc2ccc(Cl)cc2)n1 | -0.742% | 
CCOC(=O)C1CCN(CC(=O)Nc2cc(C)nn2-c2nc3ccccc3s2)CC1 | 12.1% | 
C[N+]1(CC(O)c2ccccc2)CCCCCC1 (stereo not given) | 0.142% | 
NC(=O)CC(NC(=O)Cc1cccc2ccccc12)c1ccc(N2CCN(c3ccc(F)cc3)CC2)c([N+](=O)[O-])c1 (stereo not given) | -0.604% | 
COc1ccc(S(=O)(=O)N2CCN(Cc3ccccc3)CC2)c(C)c1 | -1.97% | 
CCc1ccccc1N1C(=O)CC(Sc2nccc(C)n2)C1=O (stereo not given) | 0.6% | 
CCOc1ccc(-n2cnc3scc(-c4ccc(OC)c(OC)c4)c3c2=O)cc1 | -2.53% | 
CCCCOc1ccc(S(=O)(=O)N2CCCCC2)cc1 | -0.111% | 
Cn1c(=O)c(=O)n(C)c2cc(S(=O)(=O)CCC(=O)Nc3ccc(F)cc3)ccc21 | 0.666% | 
C[N+](C)(C)CCOC(=O)CBr | -0.69% | 

SMILES | activity (protection) | Potency
COc1ccccc1C(=O)Nc1cccc(C(=O)c2ccccc2)c1 | -1.53% | 
Cn1c(=O)n(CC(=O)O)c(=O)c2c1nc1n2CCCN1CCc1ccccc1 | -1.35% | 
Cc1cccc(CCNC(=O)Cc2ccc(NC3=NC4CS(=O)(=O)CC4S3)cc2)c1 (stereo not given) | 0.911% | 
COC(=O)c1c(NC(=O)c2c(OC)cccc2OC)sc2c1C(C(=O)OC)CC2 (stereo not given) |  | 46.5 µM (active)
COc1ccccc1CNC(=O)CCn1c(=O)oc2ccccc21 | -0.71% | 
O=P1(NCCCl)OCCCN1CCCl (stereo not given) | 0.18% | 
CC1CCCCN1C(=O)CSc1nc2ncccc2[nH]1 (stereo not given) | -1.11% | 
CC(NC(=O)C1CCC(C(=O)NC(C)c2ccccc2)CC1)c1ccccc1 (stereo not given) | 0.354% | 
Cc1oc(-c2ccccc2F)nc1CS(=O)CC(=O)NCc1ccc(F)cc1 (stereo not given) | -1.42% | 
CCCN1CCN(C2CCCCC2NS(=O)(=O)c2ccc(Cl)cc2)CC1 (stereo not given) | 9.95% | 
COC(=O)CSc1nc(N2CCOCC2)c2c(c1C#N)CCCC2 | -0.658% | 
COc1cc(N/C(N)=N/c2nc(C)cc(C)n2)cc(OC)c1 | -2.15% | 
COc1ccc(/C=C/C(=O)Nc2ccccc2Cl)cc1S(=O)(=O)N1CCOCC1 | -0.626% | 
Cc1ccccc1OCCC(=O)NNC(=O)c1ccccc1F | -0.207% | 
O=C(Nc1cccc(-c2nn[nH]n2)c1)c1ccc(Cl)s1 | -1.91% | 
C[C@H](CO)N1C[C@H](C)[C@@H](CN(C)C(=O)Nc2ccccc2)Oc2c(NS(=O)(=O)c3ccccc3)cccc2C1=O | 1.01% | 
O=C(O)CNC(=S)N(Cc1ccccc1)Cc1cccnc1 | -0.77% | 
O=C(CCS(=O)(=O)c1ccc2c(c1)NC(=O)CS2)NCc1cccs1 | 1.32% | 
Cc1ccc(NC2CCCN(C(=O)Cc3nonc3C)C2)cc1C (stereo not given) | -0.306% | 
O=C(/C=C/c1cccc(F)c1)Nc1cc(S(=O)(=O)N2CCOCC2)ccc1Cl | -1.99% | 
